Source: PubChem BioAssay
A selection: hits, their analogues and other compounds. The true share with any hit is near 19%.
DT40 TDP1 CPT: DT40-hTDP1 cell growth loss with CPT. AID 686979. chicken DT40 Tdp1-/-;hTDP1 cells + 20 nM CPT, ATP luminescence, 48 h. 420,000 compounds, 12% hits. Potency, µM (series often up to 46.2 µM), without a hit: at the top dose activity change, negative = growth inhibition, hits mostly inhibitors; also: potency is read from the fitted curve at half-maximal effect; nearly all actives have a fitted effect of over 55% in size
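Chicken DT40 Tdp1-/- cells stably complemented with human TDP1 were seeded at 400 cells/well in medium containing 20 nM camptothecin, exposed to pin-transferred compounds, and grown at 37 °C for at least 48 hr. Viability was read as ATP luminescence.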
DT40 TDP1 no CPT: qHTS for Inhibitors of human tyrosyl-DNA phosphodiesterase 1 (TDP1): qHTS in cells in absence of CPT; DT40 Tdp1-/- hTDP1 cells, no CPT, ATP luminescence, 48 h; Potency, µM (top dose mostly 46.2 µM), for the others: at the highest dose activity change, negative = growth inhibition, actives largely listed as inhibitors; 420,000 compounds, 15% hits; also: potency is read from the fitted curve at half-maximal effect; nearly all actives have a fitted effect of over 55% in size
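DT40 Tdp1-/-;hTDP1 cells, no CPT (DMSO vehicle only), 400 cells/well; compounds pin-transferred; ≥48 hr, 37 °C; CellTiter-Glo 30 min RT dark, luminescence read.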
ELG1 repair inh: inhibitors of ELG1-dependent DNA repair in HEK293T cells. 330,000 compounds, 2.3% hits. AID 504467. Potency, µM (titrated, usually from 46.1 µM), inactives show top-dose activity change, negative = inhibition, most hits filed as inhibitors. HEK293T ELG1-luciferase reporter, luminescence, 16 h; DNA damage induced by 5-fluorouridine; also: potency is read from the fitted curve at half-maximal effect; nearly all actives have a fitted effect of over 55% in size
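Cells (2,000 per well) received 5-fluorouridine plus test compound or DMSO and were incubated 16 hr at 37 °C, 5% CO2. Luciferase activity was read by luminescence 30 min after ONE-Glo addition; signal suppression marked inhibition of damage-induced ELG1 function.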
HT1080-NT tox: kills 2HG-producing HT-1080-NT fibrosarcoma cells. HT-1080-NT fibrosarcoma viability, CellTiter-Glo ATP luminescence, 48 h. Potency, µM (titrated, usually from 46.1 µM), inactives show top-dose activity, negative = less viability, actives largely listed as cytotoxic. 360,000 compounds, 1.6% hits. AID 686970;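 also: NT is the 2HG producing partner of a matched IDH1 knockdown line; potency is read from the fitted curve at half-maximal effect; 0% = DMSO-treated cells and -100% = media-only wells without cells; nearly all actives have a fitted effect of over 55% in size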
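750 cells/well, RPMI + 5% FBS; 2 h settle, compound pin-transfer, 48 h at 37 degrees C. CellTiter-Glo 10 min RT, luminescence. Normalized to DMSO and media-only wells.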
HT1080 IDH1KD tx: HT-1080 IDH1 knockdown cell toxicity (counter line); HT-1080 IDH1 knockdown viability, ATP luminescence, 48 h; Potency, µM (top dose mostly 46.1 µM), inactives show at the top dose activity, negative = toxicity, actives largely listed as cytotoxic; 360,000 compounds, 2% hits;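 also: potency is read from the fitted curve at half-maximal effect; 0% = DMSO wells and -100% = cell-free medium wells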
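Knockdown cells (IDH1KD HT-1080) received compounds 2 h after plating at 750 cells/well and were kept 48 h at 37 °C in 5% FBS RPMI. A CellTiter-Glo luminescence read gave % activity for curve fitting.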
IL1B secr inh: blocks inflammasome-driven IL-1 beta release. THP-1 LPS/ATP IL-1B secretion, AlphaLISA, 16 h; hits give low values. activity change, % at 57.5 µM. 360,000 compounds, 4.7% hits. AID 743279; in the data active = activity change below about -50%; inconclusive = mostly about -30% to -49%
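THP-1 cells pretreated 1 hr with compounds (up to 57.5 uM final), then stimulated with LPS (250 ng/mL final) plus ATP (1.25 mM final); secreted IL-1B measured by AlphaLISA after 16 hr, decreased signal indicating inhibition.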
Active calls of the source: *; ? = inconclusive; . = not tested or not shown; ! = not confirmed by another sample; [ ] = dose if it differs, or a comment. Unless noted, calls follow the shape of the dose curve; as a rule, active = well fitted curve in the direction sought with a large enough effect; inconclusive = small, poorly fitted or top-dose-only effect, or another doubt; inactive = no such curve, though single readings can be large; an effect the other way counts as inactive or inconclusive. Unless noted, % is scaled to controls: 0 for no effect and ±100 for the full control effect.

SMILES	DT40 TDP1 CPT	DT40 TDP1 no CPT	ELG1 repair inh	HT1080-NT tox	HT1080 IDH1KD tx	IL1B secr inh
Cc1ccc(C)c(OCC(=O)Nc2ccccc2N2CCCC2)c1	?	?	1%	11%	-2%	-30
CC1(C(=O)NS(=O)(=O)c2ccc(Cl)s2)CCN1C(=O)Cc1ccc(Cl)cc1Cl (stereo unspecified)	-14%	-4%	.	-1%	0%	22
Cc1ccc(NC(=O)C2CCCN(c3nnc(-n4c(C)ccc4C)s3)C2)cc1Cl (stereo unspecified)	?	21µM*	.	.	.	.
COc1cc(Cl)c(C)cc1NC(=O)CSc1ccccc1	-2%	0%	2%	-4%	-3%	-2
Cc1cc(C(=O)N/N=C/c2ccc3c(c2)OCO3)c(C)n1-c1ccc(F)cc1	?	13µM*	-11%	-6%	-22%	-9
CC(=O)c1ccc(N2C(=NC(=O)CCc3ccccc3)SC3CS(=O)(=O)CC32)cc1 (stereo unspecified)	3%	9%	-1%	-1%	-9%	-12
Cc1cc(N2CCN(C)CC2)nc2ccc(NC(=O)Nc3ccc(F)cc3F)cc12	?	-75%	.	.	.	.
O=C(NCc1cccs1)c1ccc(CSc2nc3ccncc3n2Cc2ccccc2)cc1	?	18µM*	.	.	.	.
CC(C)[C@@H]1Cc2[nH]c(=S)[nH]c(=O)c2[C@H](CCc2ccccc2)O1	?	?	.	-4%	-10%	21
Cc1ccccc1C1(CC(=O)N2CC3(C)CC2CC(C)(C)C3)CC(=O)N(Cc2cccnc2)C1=O (stereo unspecified)	-14%[9.04 µM]	21µM*	.	.	.	.
Cc1ccc(CN2CCSc3ccc(C(=O)NCc4ccco4)cc32)cc1	?	?	?	-9%	?	?
CCN(CC)CCN(C(=O)c1ccc(Br)s1)c1nc2cc3c(cc2s1)OCO3	-1%	-13%	1%	3%	-9%	-11
O=C(Nc1ccccc1)c1ccc(CN2CCc3ccccc3C2)cc1	-17%	-30%	?	-11%	-26%	-4
COCCCNC(=O)c1ccc(-c2nc3ccccc3nc2-c2ccccc2)cc1	?	23µM*	.	-3%	0%	-9
CCS(=O)(=O)N1Cc2ccccc2CC1C(=O)NCCc1c[nH]c2ccccc12 (stereo unspecified)	0%	4%	-11%	0%	0%	16
CCCCOc1ccc(C(=O)OC2CC(C)N(C)CC2C)cc1 (stereo unspecified)	?	16µM*	27%	?	?	-54*
CN(Cc1ccccc1)C(=O)c1[nH]cnc1C(=O)Nc1ccc(Br)cc1F	?	?	.	8%	-7%	22
O=C(Nc1ccc(S(=O)(=O)Nc2nccs2)cc1)c1ccccc1OC(F)F	1%	14%	14%	5%	-3%	5
CN1CCC(=O)N([C@H](CSc2ccc(Br)cc2)Cc2ccccc2)CC1	21µM*	?	0%	-11%	-3%	?
CCCc1cc(NCCOCCO)n2c(nc3ccccc32)c1C#N	?	12µM*	.	-8%	-7%	5
COc1cccc(Nc2ncnc3ccccc23)c1	?	?	?	-6%	30%	-3
O=C(Cn1cnc2c(nnn2-c2ccccc2)c1=O)NCC1CCCO1 (stereo unspecified)	3%	11%	4%	13%	1%	2
CCN(C(=O)c1cnc(NC(C)C)cc1C(F)(F)F)c1ccc(Cl)cc1Cl	8.2µM*	16µM*	?	?	?	-19
COc1ccc(N=c2scc(-c3ccc(S(=O)(=O)N4CCOCC4)cc3)n2CCCO)cc1	.	.	15µM*	.	.	.
COc1ccc(-c2cc(C)no2)cc1S(=O)(=O)Nc1ccc(NC(C)=O)cc1	?	?	-2%	?	?	2
